Data published in PubChem BioAssay AID628 (Vanderbilt High Throughput Screening Facility, 2007).
Out of some 64,000 compounds screened, about 2,200 (3.4%) were called active. This excerpt belongs to a sample that is enriched for actives. A number with no mark means an inactive call.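 How the source made its calls: active means calcium fluorescence response, raw or row-and-column corrected B-score, differing from the plate sample mean either way at a set confidence level, mostly lower; inactive means the rest.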

Each compound was assayed against Muscarinic acetylcholine receptor M1 (Rattus norvegicus) (UniProt P08482) (assay: antagonists of rat M1 muscarinic receptor (AID 628)). Settings: CHO-M1 cells, Fluo-4 calcium, ACh EC80 antagonist mode; at 10 µM; active compounds read low.
Sequence of Muscarinic acetylcholine receptor M1 (Rattus norvegicus) (P08482 whole entry, looked up): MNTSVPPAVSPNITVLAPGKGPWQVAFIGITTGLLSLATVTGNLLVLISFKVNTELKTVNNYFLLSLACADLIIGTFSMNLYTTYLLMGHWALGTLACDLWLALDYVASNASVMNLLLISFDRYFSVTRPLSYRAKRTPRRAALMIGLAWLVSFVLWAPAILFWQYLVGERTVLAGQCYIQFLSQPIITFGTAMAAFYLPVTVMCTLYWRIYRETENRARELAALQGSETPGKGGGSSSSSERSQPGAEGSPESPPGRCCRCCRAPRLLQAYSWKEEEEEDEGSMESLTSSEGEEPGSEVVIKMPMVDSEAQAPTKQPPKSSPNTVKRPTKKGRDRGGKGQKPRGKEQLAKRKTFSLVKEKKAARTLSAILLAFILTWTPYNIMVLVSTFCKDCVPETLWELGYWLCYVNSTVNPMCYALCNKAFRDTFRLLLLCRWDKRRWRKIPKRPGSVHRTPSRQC
With `CC(C)OCCCNC(=O)C1CC(=O)N(C2CCCCCCC2)C1` (configuration not stated) the B-score was -0.0238. For `Cc1noc(C)c1S(=O)(=O)NCCc1ccc(S(N)(=O)=O)cc1`, the B-score was 0.287. Work on `CCOc1ccccc1NC(=O)C1CCC(CNc2c(N3CCOCC3)c(=O)c2=O)CC1` (configuration not stated) yielded a B-score of 0.744. Compound `COc1ccccc1Nc1ncc(C(C)=O)c(C)n1` has a B-score of -0.0613. For `CSc1nnc2c(n1)OC(c1cn(C)c3ccccc13)N(C(C)=O)c1ccccc1-2` (configuration not stated), the B-score was -0.0695. For `O=C(NCC(F)(F)F)Nc1nnc(C(F)(F)F)s1`, the B-score was -1.96 (active). In the case of `c1ccc(-n2ncc(-c3nn[nH]n3)n2)cc1`, the B-score is reported as 2.54. `C/C(CC(O)(/C=N/O)c1ccccc1)=N\O` (configuration not stated) was tested, and the B-score was 0.581. For `Cc1c(C(=O)Nc2ccccc2Cl)oc2ccc(S(=O)(=O)N3CCC4(CC3)OCCO4)cc12`, the B-score was 2.7 (active). In the case of `CCn1c(Cc2ccccc2)nnc1SCC(=O)Nc1ccccc1`, the B-score is reported as -0.642. `CCOC(=O)c1c(C2CC2)csc1NC(=O)CSCc1c(C)noc1C` showed a B-score of -0.892. `CCCN1CCN(C(=O)Cn2ncc3ccccc32)CC1` was tested, and the B-score was -0.673. `N#CCCN1CCN(S(=O)(=O)c2ccc(S(=O)(=O)N3CCCC3)cc2)CC1` gave a B-score of -0.0175. With `CN(CC(=O)NC1CCCCC1)S(=O)(=O)c1ccc(Br)s1` the B-score was -1.64. Compound `CC(=O)c1c(N)n(C)c(=O)n(C)c1=O` has a B-score of 0.343. `N#Cc1ccccc1-n1c(N)c(C(=O)N2CCCC2)sc1=S` was tested, and the B-score was 0.0882. In the case of `Fc1ccccc1C(c1nnnn1Cc1ccc2c(c1)OCO2)N1CCN(Cc2ccccc2)CC1` (configuration not stated), the B-score is reported as 0.889 (active). In the case of `Cc1c(C(=O)N2CCOCC2)[nH]c2ccc(OCc3ccccc3)cc12`, the B-score is reported as -2.27. With `COc1ccc(C(C)=O)cc1COC(=O)Cn1cnc2ccccc2c1=O` the B-score was 0.139. `Cc1nc(SCC(=O)Nc2cc(C)on2)c2c3c(sc2n1)CCCC3` was tested, and the B-score was -0.235. Work on `Cn1c(C(=O)NCCCN2CCCCC2)cc2sccc21` yielded a B-score of -1.16. Work on `FC(F)(F)c1cccc(Nc2ncnc3ccccc23)c1` yielded a B-score of 0.376. `Cc1ccc(S(=O)(=O)N2CCC(N3CCCCCC3)CC2)cc1` was tested, and the B-score was -0.781. For `COc1cccc(OCC(O)CN2CCN(CCO)CC2)c1` (configuration not stated), the B-score was -0.234. Work on `Cn1nc(-c2ccc(Cl)cc2)c2cc(C(=O)NCc3ccco3)sc21` yielded a B-score of 0.443. Compound `Clc1ccc(Nc2nc(-c3cccs3)cs2)nc1` has a B-score of -1.85. Work on `O=C(O)c1cc(S(=O)(=O)N2CCCCCC2)c(Cl)cc1Cl` yielded a B-score of -0.939. `CCOC(=O)C(C(=O)OCC)C(C#N)c1ccccc1` (configuration not stated) showed a B-score of 0.000361. With `CCn1c(SCC(=O)Nc2ccccc2F)nc2c(c1=O)SC(C)C2` (configuration not stated) the B-score was -0.377. `CC(=O)NCC(=O)N(C)C(C(=O)Nc1ccc2c(c1)OCCO2)c1ccccc1` (configuration not stated) gave a B-score of 0.158. `COc1ccc(CCNC(=O)CCn2c(=O)oc3ccccc32)cc1OC` showed a B-score of 0.0532. `Cc1cc(=O)oc(C)c1C(=O)NCc1ccc(F)cc1` showed a B-score of -0.775. `N#CC(C(=O)c1ccc(S(=O)(=O)N2CCCCCC2)cc1)c1nc2ccccc2[nH]1` (configuration not stated) was tested, and the B-score was -4.04 (active). With `O=C(CC(NCCN1CCOCC1)C(=O)O)Nc1cccc(Cl)c1` (configuration not stated) the B-score was -0.31. For `CCOC(=O)N1CCN(S(=O)(=O)c2cc(Br)cc3c2N(C(=O)C2CC2)CC3)CC1`, the B-score was -2.88 (active). In the case of `O=C(Cc1cccs1)N1CCCC(c2nc(-c3ccc(S(=O)(=O)N4CCCC4)cc3)no2)C1` (configuration not stated), the B-score is reported as -2.63 (active). Compound `CC(=O)N1CCN(C(=O)c2cccc(S(=O)(=O)Nc3ccc(C)cc3)c2)CC1` has a B-score of -0.171. `O=C(Nc1ccncc1)c1cc2ccccc2o1` was tested, and the B-score was 1.08. In the case of `COc1ccc(-c2nn3c(-c4ccccc4)nnc3s2)cc1OC`, the B-score is reported as -1.59. `Cc1cc(C)c2[nH]c(=O)c(C(c3nnnn3Cc3ccc4c(c3)OCO4)N3CCCC3)cc2c1` (configuration not stated) was tested, and the B-score was 0.419. With `CCC(=O)c1ccc(OCC(O)CN2CCN(c3cccc(C(F)(F)F)c3)CC2)cc1` (configuration not stated) the B-score was -3.03 (active). For `CCOC(=O)C1CCN(C(=O)Nc2ccc(Cl)cc2)CC1`, the B-score was -0.00301. For `O=C(c1ccc(-n2cnnn2)cc1)N1CCN(C(c2ccccc2)c2ccccc2)CC1`, the B-score was -10.9 (active). Compound `CC(C)C1C2=C(CC(C)(C)CC2=O)ON1c1ccccc1` (configuration not stated) has a B-score of -0.269. `Cc1c(C(=O)OCC(=O)N(CCC#N)c2ccccc2)oc2c1ccc1ccccc12` was tested, and the B-score was 0.252. `Cc1ccccc1OCC(=O)Nc1ccc(N2CCN(C(=O)C(C)C)CC2)c(Cl)c1` showed a B-score of -1.61. With `CCCOc1ccc2c3c(c(=O)oc2c1OCCC)CCC3` the B-score was -0.182. In the case of `COc1ccc(CCn2c(=N)c(C(=O)NCc3ccco3)cc3c(=O)n4cccc(C)c4nc32)cc1`, the B-score is reported as -2.38 (active). For `CC12CCC(C(=O)N(CCC#N)CCC#N)(CC1=O)C2(C)C` (configuration not stated), the B-score was 0.00852. `CCCCOC(=O)Nc1nccs1` showed a B-score of 0.0324. With `Cc1ccc(S(=O)(=O)Nc2ccc3ncccc3c2)cc1` the B-score was -3.27 (active). In the case of `O=C(CSc1nnc2scc(-c3ccc(F)cc3)n12)NCc1ccco1`, the B-score is reported as -0.509. In the case of `CC1CN(c2cc(=O)n(Cc3ccc(F)cc3)c(=O)[nH]2)CC(C)O1` (configuration not stated), the B-score is reported as -0.0281. Compound `Cc1cc(NC(=O)CSCc2nc(-c3cccc(Cl)c3)oc2C)no1` has a B-score of 0.32. `O=C1c2ccncc2C(=O)N1C1CCCCC1` gave a B-score of -0.0556. `CCSc1nc(=S)n(CC)c(C)c1C(C)=O` showed a B-score of -0.669. Work on `COC(=O)c1sc(=S)n(-c2ccccc2)c1N` yielded a B-score of 0.339. With `COC(=O)C1(S(=O)(=O)C2(C(=O)OC)CCCC2)CCCC1` the B-score was -0.00987. `CCC(=O)c1ccc(OCC(O)CN2CC(C)OC(C)C2)cc1` (configuration not stated) gave a B-score of 0.0196. For `COc1ccc(F)cc1S(=O)(=O)Nc1ccc2c(c1)OCO2`, the B-score was 0.86. `O=C(Nc1cccc(F)c1)c1ccc(S(=O)(=O)N2CCCC2)cc1` showed a B-score of -0.622. `Cc1ccc2nc(NC3=NCN(CCc4ccccc4)CN3)nc(C)c2c1` was tested, and the B-score was -5.98 (active).
